Results on 13 compounds are retold here after the supplement of paper PMC10646978.

Common to all, as to settings: modulator concentration 10 µM
Assay [1] concerns RAW-Dual (murine macrophage reporter line). Description: NF-kB reporter (SEAP) activity fold change vs agonist alone; higher = enhanced NF-kB activity. The method, boiled down: (§1)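 Compound reached 10 μM final in each well by pin transfer, onto RAW-Dual murine macrophage reporter cells seeded at 50 000 per well in 384-well plates. After 1 hour at 37 °C, the cells were stimulated overnight with a PRR agonist. SEAP in the supernatant was read with QUANTI-Blue at 620 nm absorbance for NF-κB, and Lucia luciferase was read with QUANTI-Luc luminescence for IRF. Each signal was turned into fold change against the mean agonist-only control on the same plate, and two replicate plates were averaged with propagated errors.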

Assay [2] has the same test system. The experiment in a line: IRF reporter (Lucia luciferase) activity fold change vs agonist alone; higher = enhanced IRF activity. Put shortly: as §1
Assay [3] has the same test system. The experiment in a line: viability score (confluency relative to resting cells, overnight) (fraction); higher = more viable, active = viable (0.7 or more). Put shortly: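 Two confluency masks, generated with IncuCyte software over all imaged wells, were applied to IncuCyte images of RAW-Dual macrophages. The cells, in 384-well plates, had been exposed overnight to 10 μM final compound. The viability score is confluency as a fraction of resting cells, and a compound met the cutoff only with both masks above 70% of resting cells.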

Setting [4] is: agonist: CpG ODN 1826 0.5 ug/mL.

± gives the standard deviation.

Turning to `O=C(CSc1ncnc2c(-c3ccccc3)c[nH]c12)NCc1ccc(Cl)cc1`, the NF-kB reporter stood at 1.18 ± 0.059 in assay [1] (setting [4]), 1.13 ± 0.089 in assay [1] (agonist: LPS 0.1 ug/mL) and 0.796 ± 0.035 in assay [1] (agonist: MPLA […]). Moreover, the IRF reporter came out at 1.25 ± 0.064 in assay [2] (agonist: 3'3'-cGAMP 10 ug/mL), 1.18 ± 0.093 in assay [2] (agonist: LPS 0.1 ug/mL) and 1.24 ± 0.26 in assay [2] (agonist: MPLA […]). Further, in assay [3], the viability score is 0.99 (active).
As to `Cc1ccc(S(=O)(=O)n2cnc3ccccc32)cc1`, the NF-kB reporter in assay [1] (setting [4]) was 1.11 ± 0.091; in assay [1] (agonist: LPS 0.1 ug/mL) it was 1.04 ± 0.071; in assay [1] (agonist: MPLA […]) it was 1.02 ± 0.041. Moreover, the values for the IRF reporter in assay [2] (agonist: 3'3'-cGAMP 10 ug/mL), in assay [2] (agonist: LPS 0.1 ug/mL) and in assay [2] (agonist: MPLA […]) were 0.861 ± 0.12, 1.07 ± 0.09 and 0.993 ± 0.14, respectively. For the same compound, the viability score in assay [3] was 0.998 (active).
As for `O=C(O)c1cc(S(=O)(=O)N2CCCCC2)c(Cl)cc1Cl`, the values for the NF-kB reporter in assay [1] (setting [4]), in assay [1] (agonist: LPS 0.1 ug/mL) and in assay [1] (agonist: MPLA […]) were 0.937 ± 0.082, 1.04 ± 0.087 and 0.965 ± 0.12, respectively. For the same compound, the results for the IRF reporter in assay [2] (agonist: 3'3'-cGAMP 10 ug/mL), in assay [2] (agonist: LPS 0.1 ug/mL) and in assay [2] (agonist: MPLA […]) were 0.912 ± 0.11, 1.18 ± 0.11 and 1.06 ± 0.28, respectively. In addition, in assay [3], the viability score is 1.01 (active).
Consider `CS(=O)(=O)C1CC2CCC(C1)N2C(=O)c1cccc(Oc2ccc(F)cc2)c1` (stereo unspecified), for which the values for the NF-kB reporter in assay [1] (setting [4]), in assay [1] (agonist: LPS 0.1 ug/mL) and in assay [1] (agonist: MPLA […]) were 1.07 ± 0.09, 1.13 ± 0.097 and 1.06 ± 0.15, respectively. Besides, the IRF reporter in assay [2] (agonist: 3'3'-cGAMP 10 ug/mL) is 0.94 ± 0.048; in assay [2] (agonist: LPS 0.1 ug/mL) it was 1.2 ± 0.085; in assay [2] (agonist: MPLA […]), 1.33 ± 0.17. Further, the viability score in assay [3] was 0.99 (active).
As for `COC(=O)C1=C(C)NC(C)=C(C(=O)O[C@@H]2CCCN(Cc3ccccc3)C2)[C@@H]1c1cccc([N+](=O)[O-])c1.Cl`, the NF-kB reporter in assay [1] (setting [4]) was 0.323 ± 0.024; in assay [1] (agonist: LPS 0.1 ug/mL), 0.587 ± 0.034; in assay [1] (agonist: MPLA […]) it was 1.31 ± 0.036. Besides, the IRF reporter was found to be 0.31 ± 0.018 in assay [2] (agonist: 3'3'-cGAMP 10 ug/mL), 1.05 ± 0.12 in assay [2] (agonist: LPS 0.1 ug/mL) and 1.25 ± 0.18 in assay [2] (agonist: MPLA […]). For the same compound, in assay [3], the viability score is 0.997 (active).
On to `CSCCC(NC(C)=O)C(=O)N1CCC(n2c(C)nc3ccccc32)C1` (stereo unspecified), for which the NF-kB reporter was determined as 1.07 ± 0.063 in assay [1] (setting [4]), 0.96 ± 0.074 in assay [1] (agonist: LPS 0.1 ug/mL) and 0.952 ± 0.025 in assay [1] (agonist: MPLA […]). The IRF reporter in assay [2] (agonist: 3'3'-cGAMP 10 ug/mL) came out at 0.98 ± 0.04; in assay [2] (agonist: LPS 0.1 ug/mL) it was 0.968 ± 0.086; in assay [2] (agonist: MPLA […]) it was 0.957 ± 0.25. Moreover, the viability score in assay [3] was 1 (active).
`Nc1nc(NC2CC2)c2ncn([C@H]3C=C[C@@H](CO)C3)c2n1` [Prestw-1512]: the values for the NF-kB reporter in assay [1] (setting [4]), in assay [1] (agonist: LPS 0.1 ug/mL) and in assay [1] (agonist: MPLA […]) were 1.12 ± 0.18, 1.18 ± 0.11 and 1.02 ± 0.087, respectively. Moreover, the results for the IRF reporter in assay [2] (agonist: 3'3'-cGAMP 10 ug/mL), in assay [2] (agonist: LPS 0.1 ug/mL) and in assay [2] (agonist: MPLA […]) were 0.935 ± 0.031, 1.01 ± 0.21 and 1.12 ± 0.19, respectively. Further, the viability score in assay [3] is 0.974 (active).
As to `Cc1c(Cl)cccc1NC(=O)C(Cl)=Cc1ccccc1`, the figures for the NF-kB reporter in assay [1] (setting [4]), in assay [1] (agonist: LPS 0.1 ug/mL) and in assay [1] (agonist: MPLA […]) were 0.757 ± 0.082, 0.929 ± 0.11 and 1.07 ± 0.095, respectively. The IRF reporter in assay [2] (agonist: 3'3'-cGAMP 10 ug/mL) stood at 0.799 ± 0.04; in assay [2] (agonist: LPS 0.1 ug/mL), 1.13 ± 0.068; in assay [2] (agonist: MPLA […]), 1.25 ± 0.11. For the same compound, the viability score in assay [3] was 1.01 (active).
For `CN1CCN(C(=O)N2CCC3(CC2)CC3(F)F)CC1`, the NF-kB reporter in assay [1] (setting [4]) amounted to 1.1 ± 0.07; in assay [1] (agonist: LPS 0.1 ug/mL), 0.939 ± 0.12; in assay [1] (agonist: MPLA […]) it was 0.974 ± 0.025. Besides, the IRF reporter in assay [2] (agonist: 3'3'-cGAMP 10 ug/mL) came to 0.894 ± 0.035; in assay [2] (agonist: LPS 0.1 ug/mL), 0.914 ± 0.086; in assay [2] (agonist: MPLA […]), 0.815 ± 0.086. Besides, the viability score in assay [3] is 0.996 (active).
Regarding `Cc1ccc(-c2cc(-c3ccccc3)nc(N3CCOCC3)n2)cc1`, the NF-kB reporter in assay [1] (setting [4]) was found to be 0.811 ± 0.077; in assay [1] (agonist: LPS 0.1 ug/mL), 1.01 ± 0.075; in assay [1] (agonist: MPLA […]) it was 1.1 ± 0.076. The IRF reporter in assay [2] (agonist: 3'3'-cGAMP 10 ug/mL) worked out at 0.71 ± 0.065; in assay [2] (agonist: LPS 0.1 ug/mL), 1.05 ± 0.047; in assay [2] (agonist: MPLA […]) it was 1.17 ± 0.082. Besides, the viability score in assay [3] was 0.998 (active).
As for `COC1(CNC(=O)C2CCN(S(C)(=O)=O)CC2)CCSC1` (stereo unspecified), the NF-kB reporter in assay [1] (setting [4]) amounted to 0.879 ± 0.04; in assay [1] (agonist: LPS 0.1 ug/mL) it was 0.875 ± 0.076; in assay [1] (agonist: MPLA […]), 1.07 ± 0.1. For the same compound, the IRF reporter came to 0.946 ± 0.074 in assay [2] (agonist: 3'3'-cGAMP 10 ug/mL), 1.08 ± 0.15 in assay [2] (agonist: LPS 0.1 ug/mL) and 1.22 ± 0.34 in assay [2] (agonist: MPLA […]). Moreover, the viability score in assay [3] is 0.97 (active).
As to `COc1ccc2c(Cl)c(C(=O)N3CCc4ccccc4C3)sc2c1`, the values for the NF-kB reporter in assay [1] (setting [4]), in assay [1] (agonist: LPS 0.1 ug/mL) and in assay [1] (agonist: MPLA […]) were 0.875 ± 0.13, 0.87 ± 0.052 and 1.81 ± 0.77, respectively. Further, the IRF reporter in assay [2] (agonist: 3'3'-cGAMP 10 ug/mL) was 0.845 ± 0.05; in assay [2] (agonist: LPS 0.1 ug/mL), 1.38 ± 0.095; in assay [2] (agonist: MPLA […]) it was 1.48 ± 0.13. In assay [3], the viability score was 1.01 (active).
For the compound `Cc1c(C(=O)Nc2cccc3ccccc23)cccc1[N+](=O)[O-]`, the NF-kB reporter in assay [1] (setting [4]) was found to be 0.854 ± 0.25; in assay [1] (agonist: LPS 0.1 ug/mL) it was 1.2 ± 0.12; in assay [1] (agonist: MPLA […]) it was 1.04 ± 0.18. Moreover, the IRF reporter came out at 0.807 ± 0.034 in assay [2] (agonist: 3'3'-cGAMP 10 ug/mL), 1.22 ± 0.22 in assay [2] (agonist: LPS 0.1 ug/mL) and 1.41 ± 0.42 in assay [2] (agonist: MPLA […]). In addition, in assay [3], the viability score was 0.633 (inactive).
